# Calls of active or inactive are those of the source. How the source made its calls: active means hit-call score of the fitted dose curve at least 0.9, where 1 is the maximum; inactive means score below 0.9.
# How the values were obtained:
# Conditions in all cases: mRNA level, 48 h; actives raise or lower the signal
# [1] = read-out: Alpha-fetoprotein (AFP) gene, AFP (gene 174); experiment: LTEA_HepaRG_AFP: Life Technologies and Expression Analysis (LTEA) Assay for Alpha-fetoprotein (AFP) gene using HepaRG (AID 2283472)
# Method in brief: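 Differentiated human HepaRG cells exposed 48 h in serum-free induction medium, 8-point half-log series from 100 uM in 0.5% DMSO, duplicate. AFP mRNA by qRT-PCR, normalized to ACTB, GAPDH, POLR2A; bidirectional fit vs DMSO.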
# [2] = read-out: BCL2L11 (gene 10018); experiment: LTEA_HepaRG_BCL2L11: Life Technologies and Expression Analysis (LTEA) Assay for Bcl-2 (BCL2L11) gene using HepaRG (AID 2283473)
# Method in brief: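 Cells were plated, cultured 48 h, switched to serum-free induction medium, then dosed in duplicate for 48 h at eight half-log concentrations up to 100 uM. Lysates underwent RNA isolation and TaqMan qRT-PCR; gain or loss versus DMSO was fitted.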
# [3] = read-out: Apolipoprotein A-V (APOA5) gene, APOA5 (gene 116519); experiment: LTEA_HepaRG_APOA5: Life Technologies and Expression Analysis (LTEA) Assay for Apolipoprotein A-V (APOA5) gene using HepaRG (AID 2283474)
# Method in brief: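 Human liver HepaRG cells are treated 48 h with test chemicals (100 uM top, half-log dilutions, 0.5% DMSO). APOA5 mRNA induction or loss is measured by qRT-PCR relative to vehicle.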
# [4] = read-out: Apoptosis regulator Bcl-2 (Homo sapiens) (UniProt P10415); experiment: LTEA_HepaRG_BCL2: Life Technologies and Expression Analysis (LTEA) Assay for Bcl-2 gene using HepaRG (AID 2283475)
# Method in brief: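 Differentiated human HepaRG cells in serum-free induction medium exposed 48 h, in duplicate, to 8-point half-log series from 100 uM in 0.5% DMSO. BCL2 mRNA by qRT-PCR (TaqMan/Fluidigm), normalized to ACTB, GAPDH, POLR2A; bidirectional fit against DMSO.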
# [5] = read-out: Bcl-2 (BID) gene, BID (gene 637); experiment: LTEA_HepaRG_BID: Life Technologies and Expression Analysis (LTEA) Assay for Bcl-2 (BID) gene using HepaRG (AID 2283476)
# Method in brief: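 Gene expression by qRT-PCR in HepaRG cells after 48 h exposure, duplicate wells, eight half-log concentrations topping at 100 uM in 0.5% DMSO. Normalized to ACTB, GAPDH, POLR2A; bidirectional fitting relative to DMSO.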
# [6] = read-out: Caspase-3 (Homo sapiens) (UniProt P42574); experiment: LTEA_HepaRG_CASP3: Life Technologies and Expression Analysis (LTEA) Assay for cysteine-aspartic acid protease (CASP3) using HepaRG (AID 2283477)
# Method in brief: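 In HepaRG liver cells dosed for 48 h at up to 100 uM (eight-point, duplicate), CASP3 expression changes are scored by qRT-PCR. Activity is fitted in both directions with 0.5% DMSO as baseline.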
# [7] = read-out: Cytochrome P450 (CYP24A1), CYP24A1 (gene 1591); experiment: LTEA_HepaRG_CYP24A1: Life Technologies and Expression Analysis (LTEA) Assay for Cytochrome P450 (CYP24A1) using HepaRG (AID 2283478)
# Method in brief: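 Human liver HepaRG cultures receive each chemical for 48 h across an eight-point half-log series topping at 100 uM in 0.5% DMSO. Induction or suppression of CYP24A1 mRNA is scored relative to vehicle after housekeeping-gene normalization.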
# [8] = read-out: Cytochrome P450 (CYP1A2), CYP1A2 (gene 1544); experiment: LTEA_HepaRG_CYP1A2: Life Technologies and Expression Analysis (LTEA) Assay for Cytochrome P450 (CYP1A2) using HepaRG (AID 2283479)
# Method in brief: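 Assesses CYP1A2 mRNA in human HepaRG liver cells after 48 h chemical exposure at up to 100 uM. Values come from qRT-PCR with bidirectional curve fitting relative to DMSO.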
# [9] = read-out: cysteine-aspartic acid protease (CASP8), CASP8 (gene 841); experiment: LTEA_HepaRG_CASP8: Life Technologies and Expression Analysis (LTEA) Assay for cysteine-aspartic acid protease (CASP8) using HepaRG (AID 2283480)
# Method in brief: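 Differentiated human HepaRG cells, plated 48 h then switched to serum-free induction medium, were exposed in duplicate for 48 h to 8 half-log concentrations up to 100 uM in 0.5% DMSO. CASP8 mRNA was quantified by qRT-PCR, normalized to ACTB/GAPDH/POLR2A.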
# [10] = read-out: Cytochrome P450 (CYP2B6), CYP2B6 (gene 1555); experiment: LTEA_HepaRG_CYP2B6: Life Technologies and Expression Analysis (LTEA) Assay for Cytochrome P450 (CYP2B6) using HepaRG (AID 2283481)
# Method in brief: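 Using 48 h treatment of HepaRG cells in serum-free induction medium, concentrations spanned half-log steps from 100 uM in 0.5% DMSO vehicle. CYP2B6 mRNA induction or loss is scored by qRT-PCR against DMSO.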
# [11] = read-out: Cytochrome P450 2C19 (Homo sapiens) (UniProt P33261); experiment: LTEA_HepaRG_CYP2C19: Life Technologies and Expression Analysis (LTEA) Assay for CYP2C19 using HepaRG (AID 2283482)
# Method in brief: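 Human HepaRG liver cells received test chemicals for 48 h (highest 100 uM, half-log dilutions in 0.5% DMSO). CYP2C19 mRNA induction or loss is read by multiplexed qRT-PCR and fitted in both directions versus vehicle.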
# [12] = read-out: CYP2C8 (gene 1558); experiment: LTEA_HepaRG_CYP2C8: Life Technologies and Expression Analysis (LTEA) Assay for CYP2C8 using HepaRG (AID 2283483)
# Method in brief: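 Differentiated human HepaRG cells were exposed for 48 h in serum-free induction medium to eight half-log concentrations up to 100 uM in 0.5% DMSO, in duplicate. CYP2C8 mRNA was measured by TaqMan qRT-PCR, normalized to ACTB, GAPDH and POLR2A, and fitted bidirectionally against DMSO.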
# [13] = read-out: CYP2C9 (gene 1559); experiment: LTEA_HepaRG_CYP2C9: Life Technologies and Expression Analysis (LTEA) Assay for CYP2C9 using HepaRG (AID 2283484)
# Method in brief: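 Differentiated human HepaRG cells were exposed 48 h in serum-free induction medium to eight half-log concentrations up to 100 uM in 0.5% DMSO. CYP2C9 mRNA was measured by qRT-PCR, normalized to ACTB, GAPDH and POLR2A, and fitted bidirectionally against DMSO.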
# [14] = read-out: CYP2E1 (gene 1571); experiment: LTEA_HepaRG_CYP2E1: Life Technologies and Expression Analysis (LTEA) Assay for CYP2E1 using HepaRG (AID 2283485)
# Method in brief: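 HepaRG cells, plated 48 h, then exposed 48 h in serum-free induction medium to eight half-log concentrations from 100 uM in 0.5% DMSO, duplicate. CYP2E1 mRNA by qRT-PCR, normalized to ACTB/GAPDH/POLR2A; bidirectional fit versus DMSO.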
# [15] = read-out: CYP4A11 (gene 1579); experiment: LTEA_HepaRG_CYP4A11: Life Technologies and Expression Analysis (LTEA) Assay for CYP4A11 using HepaRG (AID 2283486)
# Method in brief: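 Readout is CYP4A11 mRNA induction or suppression (qRT-PCR, ACTB/GAPDH/POLR2A normalization) in human HepaRG cells after 48 h chemical treatment, concentrations to 100 uM in 0.5% DMSO, fitted bidirectionally against vehicle.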
# [16] = read-out: Cytochrome P450 3A4 (Homo sapiens) (UniProt P08684); experiment: LTEA_HepaRG_CYP3A4: Life Technologies and Expression Analysis (LTEA) Assay for CYP3A4 using HepaRG (AID 2283487)
# Method in brief: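 Differentiated HepaRG cells, plated 48 h, then dosed 48 h in serum-free induction medium with 0.5% DMSO, 8 half-log concentrations up to 100 uM, duplicate. CYP3A4 mRNA by qRT-PCR, normalized to ACTB/GAPDH/POLR2A; bidirectional fit versus DMSO.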
# [17] = read-out: DNA damage-inducible transcript 3 (DDIT3), DDIT3 (gene 1649); experiment: LTEA_HepaRG_DDIT3: Life Technologies and Expression Analysis (LTEA) Assay for DNA damage-inducible transcript 3 (DDIT3) using HepaRG (AID 2283488)
# Method in brief: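 HepaRG cells, 48 h after plating, exposed 48 h in serum-free induction medium to 8 half-log concentrations up to 100 uM in 0.5% DMSO, in duplicate. DDIT3 mRNA measured by TaqMan qRT-PCR, normalized to ACTB, GAPDH and POLR2A. Fitted bidirectionally against DMSO.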
# [18] = read-out: Pro-epidermal growth factor (Homo sapiens) (UniProt P01133); experiment: LTEA_HepaRG_EGF: Life Technologies and Expression Analysis (LTEA) Assay for Epidermal growth factor (EGF) using HepaRG (AID 2283489)
# Method in brief: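 EGF expression changes in human HepaRG cells are scored by bidirectional fitting relative to 0.5% DMSO controls. Chemicals are tested at eight half-log concentrations up to 100 uM for 48 h in serum-free induction medium.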
# [19] = read-out: Early growth response protein 1 (EGR1) transcription factor, EGR1 (gene 1958); experiment: LTEA_HepaRG_EGR1: Life Technologies and Expression Analysis (LTEA) Assay for Early growth response protein 1 (EGR1) transcription factor using HepaRG (AID 2283490)
# Method in brief: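 Differentiated human HepaRG cells in serum-free induction medium were exposed in duplicate for 48 h to eight concentrations (top 100 uM, half-log steps) in 0.5% DMSO. EGR1 mRNA was quantified by qRT-PCR, normalized to ACTB, GAPDH and POLR2A, and fitted bidirectionally versus DMSO.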
# [20] = read-out: Ezrin (EZR), EZR (gene 7430); experiment: LTEA_HepaRG_EZR: Life Technologies and Expression Analysis (LTEA) Assay for Ezrin (EZR) using HepaRG (AID 2283491)
# Method in brief: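 EZR transcript levels came from Fluidigm qRT-PCR and were normalized to three housekeeping genes after 48 h chemical exposure of HepaRG cells. Dosing used an 8-point half-log series with a 100 uM top concentration in 0.5% DMSO, tested in duplicate; both directions were fitted versus vehicle.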
# Chain of Cytochrome P450 3A4 (Homo sapiens) (P08684 whole entry, looked up): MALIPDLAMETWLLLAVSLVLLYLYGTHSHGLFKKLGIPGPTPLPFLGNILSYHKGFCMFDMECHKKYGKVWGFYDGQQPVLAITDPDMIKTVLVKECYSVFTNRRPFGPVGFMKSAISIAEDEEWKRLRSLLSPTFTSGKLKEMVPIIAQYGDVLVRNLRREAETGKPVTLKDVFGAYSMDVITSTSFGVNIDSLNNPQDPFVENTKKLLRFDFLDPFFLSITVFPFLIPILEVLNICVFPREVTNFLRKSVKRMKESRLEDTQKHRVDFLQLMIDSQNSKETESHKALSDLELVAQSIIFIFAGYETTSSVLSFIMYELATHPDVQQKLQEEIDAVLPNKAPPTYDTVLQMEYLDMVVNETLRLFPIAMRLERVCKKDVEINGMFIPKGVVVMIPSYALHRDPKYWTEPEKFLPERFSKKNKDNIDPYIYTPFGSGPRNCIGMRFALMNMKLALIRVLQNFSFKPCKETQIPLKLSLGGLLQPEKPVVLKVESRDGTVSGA
# Chain of Cytochrome P450 2C19 (Homo sapiens) (P33261 whole entry, looked up): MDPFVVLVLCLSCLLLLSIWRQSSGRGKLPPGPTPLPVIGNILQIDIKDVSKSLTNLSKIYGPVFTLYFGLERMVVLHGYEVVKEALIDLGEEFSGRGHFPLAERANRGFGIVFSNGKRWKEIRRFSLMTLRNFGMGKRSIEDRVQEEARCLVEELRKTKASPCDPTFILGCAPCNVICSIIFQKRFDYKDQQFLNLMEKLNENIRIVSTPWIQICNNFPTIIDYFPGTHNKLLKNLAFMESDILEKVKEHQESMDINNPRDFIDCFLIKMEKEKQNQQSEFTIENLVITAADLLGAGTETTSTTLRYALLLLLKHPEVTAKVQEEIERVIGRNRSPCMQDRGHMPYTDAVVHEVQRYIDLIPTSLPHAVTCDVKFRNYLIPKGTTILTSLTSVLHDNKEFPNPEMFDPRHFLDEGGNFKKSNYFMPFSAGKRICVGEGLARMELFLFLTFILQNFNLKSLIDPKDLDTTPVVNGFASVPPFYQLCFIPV
# Chain of Apoptosis regulator Bcl-2 (Homo sapiens) (P10415 whole entry, looked up): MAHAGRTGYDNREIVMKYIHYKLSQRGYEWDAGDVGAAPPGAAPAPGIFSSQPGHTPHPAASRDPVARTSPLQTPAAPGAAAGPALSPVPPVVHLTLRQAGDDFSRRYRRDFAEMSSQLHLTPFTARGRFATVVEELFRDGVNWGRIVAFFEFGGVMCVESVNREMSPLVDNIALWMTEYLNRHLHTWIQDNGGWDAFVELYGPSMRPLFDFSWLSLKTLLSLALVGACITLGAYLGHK
# Chain of Caspase-3 (Homo sapiens) (P42574 whole entry, looked up): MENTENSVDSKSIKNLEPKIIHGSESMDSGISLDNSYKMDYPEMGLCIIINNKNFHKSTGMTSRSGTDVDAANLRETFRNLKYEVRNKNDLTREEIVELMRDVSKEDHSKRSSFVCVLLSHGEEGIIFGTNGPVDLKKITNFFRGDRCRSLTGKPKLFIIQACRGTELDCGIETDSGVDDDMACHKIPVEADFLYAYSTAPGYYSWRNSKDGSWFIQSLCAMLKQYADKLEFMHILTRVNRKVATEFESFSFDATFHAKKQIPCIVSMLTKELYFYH
compound,measurement,setting,value
CC(C)COC(=O)c1ccccc1C(=O)OCC(C)C,outcome,[1],inactive
same,outcome,[2],inactive
same,outcome,[3],inactive
same,outcome,[4],inactive
same,outcome,[5],inactive
same,outcome,[6],inactive
same,outcome,[7],inactive
same,AC50,[8],32.5 µM (active)
same,outcome,[9],inactive
same,outcome,[10],inactive
same,outcome,[11],inactive
same,outcome,[12],inactive
same,outcome,[13],inactive
same,outcome,[14],inactive
same,outcome,[15],inactive
same,outcome,[16],inactive
same,outcome,[17],inactive
same,outcome,[18],inactive
same,outcome,[19],inactive
same,outcome,[20],inactive
CCCCCCCCCCCCCN1CC(C)OC(C)C1 (stereo not given),outcome,[1],inactive
same,outcome,[2],inactive
same,outcome,[3],inactive
same,outcome,[4],inactive
same,outcome,[5],inactive
same,outcome,[6],inactive
same,outcome,[7],inactive
same,AC50,[8],50 µM (active)
same,outcome,[9],inactive
same,outcome,[10],inactive
same,outcome,[11],inactive
same,outcome,[12],inactive
same,outcome,[13],inactive
same,outcome,[14],inactive
same,outcome,[15],inactive
same,outcome,[16],inactive
same,outcome,[17],inactive
same,outcome,[18],inactive
same,outcome,[19],inactive
same,outcome,[20],inactive
CCCSC(=O)N(CCC)CCC,outcome,[1],inactive
same,outcome,[2],inactive
same,outcome,[3],inactive
same,outcome,[4],inactive
same,outcome,[5],inactive
same,outcome,[6],inactive
same,outcome,[7],inactive
same,outcome,[8],inactive
same,outcome,[9],inactive
same,AC50,[10],50 µM (active)
same,outcome,[11],inactive
same,outcome,[12],inactive
same,outcome,[13],inactive
same,outcome,[14],inactive
same,outcome,[15],inactive
same,outcome,[16],inactive
same,outcome,[17],inactive
same,outcome,[18],inactive
same,outcome,[19],inactive
same,outcome,[20],inactive
